The record followed here is the OligoGym collection.
Note: reference of the scale not given here.

For one assay, the target named is SEC11C. Put plainly: pooled miR-30 sensor sort-seq; sequence = guide strand. The note with it: shRNA.
The sequence TAGTCATTCATTATTATGGTGA came in with a sensor-assay potency score (higher = more potent) of -0.647.

In turn, ATCTTTTTCATGAACTTTGATT returned a sensor-assay potency score (higher = more potent) of -1.19.

TAAAACCTGGTAATAGAGCTGG: the sensor-assay potency score (higher = more potent) was -0.222.

In turn, ATGAACTTTGATTACTCTGTGA yielded a sensor-assay potency score (higher = more potent) of -0.369.

As for TTTGATTACTCTGTGAACTATT, the sensor-assay potency score (higher = more potent) was -0.483.

Another assay addresses SEC22B. The description is as above. The note with it: shRNA.
Take TCGTTGTAACACTTCTTCGATA: the sensor-assay potency score (higher = more potent) was -1.15.

As to TTCATTTTCAGGACATCTCTTT, the sensor-assay potency score (higher = more potent) stood at 0.0656.

As for TCGAGCACAACTGTCAATGTAG, the sensor-assay potency score (higher = more potent) came to 0.24.

For the sequence TCAATGTAGAGCTTCTTGGTTT, the sensor-assay potency score (higher = more potent) was -0.305.

TTCTAATACACATCTCTGTGAG yielded a sensor-assay potency score (higher = more potent) of 0.118.

Regarding TAATATAATTCACTTACCCTAA, the sensor-assay potency score (higher = more potent) was -0.417.

In the case of TTTCCTGAAAATATACACCTAC, the sensor-assay potency score (higher = more potent) was found to be 0.224.

TCTAATACACATCTCTGTGAGC displayed a sensor-assay potency score (higher = more potent) of -0.275.

On to TTTCAGGACATCTCTTTTCTTG, for which the sensor-assay potency score (higher = more potent) is -0.395.

TTGGATTCTAATACACATCTCT came in with a sensor-assay potency score (higher = more potent) of 0.391.

For TAGCCTTTGAATCCAATGCTGA, the sensor-assay potency score (higher = more potent) was -0.568.

The next assay concerns the target SEC61B. The description is as above. The settings on record: shRNA.
The sequence TGGAACAGGGCCAACTTTGAGC had a sensor-assay potency score (higher = more potent) of -1.17.

Sequence TTCTGTGTAGAATCGCCACATC yielded a sensor-assay potency score (higher = more potent) of -0.647.

With ATGTGCAACATAAATACAGAAG, the sensor-assay potency score (higher = more potent) was -1.59.

ATCTTCTGTGTAGAATCGCCAC registered a sensor-assay potency score (higher = more potent) of -0.702.

As to TAGAATCGCCACATCCCCCCGG, the sensor-assay potency score (higher = more potent) is -0.342.

In turn, AAATGTGCAACATAAATACAGA came in with a sensor-assay potency score (higher = more potent) of -1.05.

For TAAAACAGCAAGCTTACAGAAA, the sensor-assay potency score (higher = more potent) is -1.05.

With TGCAACATAAATACAGAAGCGA, the sensor-assay potency score (higher = more potent) was -0.661.

TTCCTCTGCCGGACAGTGGATC: the sensor-assay potency score (higher = more potent) is -1.27.

With TCTTCTGTGTAGAATCGCCACA, the sensor-assay potency score (higher = more potent) is -0.746.

As to ATAACCAATACTGGAACAGGGC, the sensor-assay potency score (higher = more potent) is -0.892.

TACTGGAACAGGGCCAACTTTG showed a sensor-assay potency score (higher = more potent) of -1.5.

A further assay deals with SEC62. The description is as above. The settings on record: shRNA.
In the case of TTATGTACAGAATACACTTTAC, the sensor-assay potency score (higher = more potent) is -1.09.

As for TTTAAGTCTGCTTTTGGTCCTT, the sensor-assay potency score (higher = more potent) stood at 0.441.

As to TATGTCTTTATCATATTTCATT, the sensor-assay potency score (higher = more potent) was -1.38.

TTTGTTGGACAGTTGAATCGAA: the sensor-assay potency score (higher = more potent) turned out to be 0.088.

Regarding TTGTTGGACAGTTGAATCGAAG, the sensor-assay potency score (higher = more potent) was -1.44.

The sequence TCCATTTCCACTACTGTGCTGG came in with a sensor-assay potency score (higher = more potent) of -0.484.

TTCTATAAAATGAAGGACCGAA gave a sensor-assay potency score (higher = more potent) of -0.0759.

As to TTCAATATGGTAATCAGCCAAC, the sensor-assay potency score (higher = more potent) is -1.13.

Sequence TAAAGCTTCCTCTCCTTTCTTG returned a sensor-assay potency score (higher = more potent) of 0.192.

In the case of TGACTTTTCCTCACTGTCGGAC, the sensor-assay potency score (higher = more potent) is -0.575.

On to TAAATAAAGCTTCCTCTCCTTT, for which the sensor-assay potency score (higher = more potent) is -0.505.

Sequence TAGTCAACCACAGACTCCCTGG came in with a sensor-assay potency score (higher = more potent) of -0.485.
